Compound activity from PubChem.
Hits are enriched below; roughly 1.7% of the tested compounds scored in any of these assays.
DUSP3 inh – VHR1 phosphatase inhibitors, primary screen, biochemical, absorbance, uHTS; 290,000 tested, 0.52% active; AID 1654, 2009; inhibition, % at 13.3 µM; recombinant VHR phosphatase, pNPP absorbance; in the data active = inhibition above about 50%
PriA SSB inh – inhibitors of Klebsiella pneumoniae PriA binding to SSB C-terminal tail, primary screen, biochemical, AlphaScreen; PriA–SSB C-terminal tail interaction (Klebsiella pneumoniae); AlphaScreen SSBct-PriA binding, biotinylated peptide; inhibition, % at 33 µM; 430,000 tested, 0.6% active; in the data active = inhibition mostly above about 37%, no sharp cut-off; inactive = mostly below about 20%;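 note: plate controls were negative control peptide for no effect and reference peptide for full effect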
SARS 3CLpro inh – SARS-CoV 3CLpro protease inhibitors, primary screen, biochemical, quenched FRET; Replicase polyprotein 1ab (Severe acute respiratory syndrome coronavirus), P0C6X7; recombinant SARS-CoV 3CLpro, quenched FRET peptide cleavage; inhibition, % at 6 µM; 290,000 tested, 0.14% active; in the data active = inhibition above about 12%
RecA splice inh – Mtb RecA intein splicing inhibitors, primary screen, biochemical, fluorescence, HTS; Protein RecA (Mycobacterium tuberculosis (strain ATCC 25618 / H37Rv)), P9WHJ3; cell-free RecA intein splicing; inhibition, % (no concentration beside the values); 290,000 tested, 0.75% active; AID 2221, 2009; in the data active = inhibition above about 30%;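 note: 0% = vehicle wells and 100% = reference inhibitor control wells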
CCHF vOTU inh-1 – CCHFV vOTU protease inhibitors, primary screen, biochemical, Pep-AMC substrate, fluorescence; Crimean-Congo hemorrhagic fever virus L polyprotein viral ovarian tumor (vOTU) protease …; inhibition, % at 11.5 µM; 370,000 tested, 0.55% active; AID 651958, 2012; note: 0% = vehicle wells with enzyme and 100% = no enzyme wells
CCHF vOTU inh-2 – CCHFV vOTU protease inhibitors, confirmation, biochemical, Pep-AMC substrate, fluorescence; shares compounds with CCHF vOTU inh-1; Recombinant CCHFV vOTU; inhibition, % at 11.5 µM; 1,900 tested, 17% active; AID 686976, 2013
* = called active by the depositor; i = inactive; · = no result given. Cut-off read from the data, not from the text of the source, unless noted: active = inhibition above about 30%; inactive = the rest.

SMILES	DUSP3 inh	PriA SSB inh	SARS 3CLpro inh	RecA splice inh	CCHF vOTU inh-1	CCHF vOTU inh-2
COc1cc(/C=N/Nc2nncn2/N=C/c2ccc(O)c(OC)c2)ccc1O	32	·	6	·	100*	-13
O=C(COc1ccccc1)Nc1ccc(S(=O)(=O)N2CCCCCC2)cc1	20	-16	-4	0	22	·
CC(C)C[C@H](NC(=O)c1nc[nH]c1C(=O)NCC(=O)OC(C)(C)C)C(=O)OCc1ccccc1	-12	-6	·	0	31*	19
COC(=O)c1ccc(CN(C(=O)N2CCN(C)CC2)S(=O)(=O)c2ccc(C)cc2)cc1	·	12	·	-2	45*	-19
Cc1cc(C)cc(OCC(=O)N2N=C(C(F)(F)F)CC2(O)C(C)(C)C)c1 (stereo not drawn)	-10	49*	5	0	30*	12
O=C(CSc1ccc(-c2ccccc2)nn1)NCc1ccco1	4	-11	-1	0	3	·
Cc1ccc(S(=O)(=O)NCCOc2cc(C)ccc2C)cc1	-5	-29	1	5	30*	-9
CCOC(=O)c1nnc(-c2ccc(C)cc2)nc1Sc1cccc(Cl)c1	3	-8	0	4	4	·
Cc1noc(CNC(=O)CCS(=O)(=O)c2ccccc2)n1	·	-14	·	·	·	·
Cc1ccc(NC(=S)N(Cc2ccc(Br)cc2)Cc2ccc(C(=O)O)cc2)cc1C	7	6	2	9	31*	6
CCOC(=O)c1ccc(CC2SC(=Nc3cccc(C)n3)NC2=O)cc1 (stereo not drawn)	·	-9	·	·	·	·
CN(C)CCCN1c2ccc([N+](=O)[O-])cc2CCc2cc([N+](=O)[O-])ccc21	·	-3	·	-2	35*	-4
O=C1C(=O)c2cccnc2-c2ncccc21	·	·	·	·	111*	86*
CCc1nnc(NS(=O)(=O)c2ccc(NC(=O)c3ccc([N+](=O)[O-])s3)cc2)s1	·	·	·	·	35*	12
O=C(CCSc1ccccc1)Nc1ccccc1-c1ccc(=O)[nH]n1	·	-15	·	·	·	·
COC(=O)[C@@]12C[C@@H](CC(=O)NCc3cccc(C(F)(F)F)c3)C(=O)N(Cc3cccc4ccccc34)C1=CCC(C)(C)C2	·	·	·	·	31*	1
Cc1nc2c(o1)C(=O)c1ccccc1C2=Nc1ccccc1	·	1	·	·	41*	53*
O=C1C(=NS(=O)(=O)c2cccs2)C([n+]2ccccc2)=C([O-])c2ccccc21	·	3	·	·	·	·
CCCCNC(=O)C[C@@H]1C[C@@]2(C(=O)OC)CC(C)(C)CC=C2N(CCc2ccc(OC)c(OC)c2)C1=O	·	·	·	·	1	·
O=C1Nc2ccc([N+](=O)[O-])cc2C1(O)N1CCCCCC1 (stereo not drawn)	10	3	4	0	30*	-3
O=C1C(=Cc2cn(-c3ccccc3)nc2-c2ccc(OCc3ccc(Cl)cc3)cc2)SC(=S)N1CCS(=O)(=O)O	·	·	·	·	34*	25
Cc1ccc(S(=O)(=O)N2[C@@H](c3ccc(C(C)(C)C)cc3)C(C(=O)O)=CC[C@H]2c2ccc(Cl)cc2)cc1	·	-8	·	·	42*	13
COc1ccc(NC(=S)N2CCN(c3ccc(F)cc3)CC2)cc1	·	-9	·	·	·	·
c1ccc2c(c1)OCC(c1csc3ncnc(N4CCCCC4)c13)O2 (stereo not drawn)	-18	-17	1	1	13	·
COc1ccccc1NS(=O)(=O)c1ccc(N/N=C/c2ccccc2OCC(=O)O)c([N+](=O)[O-])c1	16	·	5	-2	30*	14
O=C(O)c1cc(O)c2c(c1)[C@@H]([C@H]1c3cc(C(=O)O)cc(O)c3C(=O)c3c(O[C@@H]4O[C@H](CO)[C@@H](O)[C@H](O)[C@H]4O)cccc31)c1cccc(OC3O[C@H](CO)[C@@H](O)[C@H](O)[C@H]3O)c1C2=O (stereo partly drawn)	·	11	·	13	73*	33*
COc1ccc(/C=C/C(=O)NC(=S)NNC(=O)c2cnccn2)cc1	0	-7	-1	22	-9	·
O=c1c(Oc2ccccc2Br)coc2c3c(ccc12)OCN(Cc1ccccn1)C3	·	-33	·	·	·	·
Cc1ccc(S(=O)(=O)Nc2ccccc2-c2ccccc2NS(=O)(=O)c2ccc(C)cc2)cc1	1	7	14*	20	30*	13
